# Reference: PubChem BioAssay AID602382 (Sanford-Burnham Center for Chemical Genomics, 2012)
# The other results are listed elsewhere or left out. Unmarked numbers belong to inactive results. How the calls were made is not given here.
# Assay: spectral interference with molecular beacon fluorescence, dose response, artefact control for DNMT1 inhibitor project, biochemical, fluorescent molecular beacon (AID 602382)
# Conditions: spectral interference counter-screen
smiles,measurement,value
Cc1c(C(=O)O)cccc1-n1c(C)cc(/C=C2\C(=O)NC(=O)N(c3ccc4c(c3)OCO4)C2=O)c1C,IC50,> 99 µM
